# Experimental data published in PubChem BioAssay AID431 (Sanford-Burnham Center for Chemical Genomics, 2006).
# The campaign covered roughly 63,000 compounds. About 1,100 (1.7%) were called active. The sample holds actives, similar compounds and a random draw of the others, so the mix is not that of the screen. Results with a measured potency or affinity are listed apart. A number with no mark means an inactive call.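 The calls were made as follows: active = compounds whose percent cytotoxicity in the single-dose primary screen, scaled between solvent and toxic-drug controls, exceeds 50; inactive = the rest.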
# Test: cytotoxicity in KRAS-transformed pancreatic duct cells, primary screen, cell-based, fluorescence, HTS (AID 431);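 also: 0% = DMSO solvent wells and 100% = doxorubicin-treated wells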
# Details: HPDE-C7K KRASV12 cells, Alamar Blue viability, 48 h; at 10 µM; stronger effect = higher value
row,SMILES,cytotoxicity
1,Cc1cc(C)n(-c2nc3nonc3nc2-n2nc(C)cc2C)n1,-2.4%
2,Cc1ccc(-n2ncc(C(=O)N3CCc4ccccc4C3)c2NC(=O)c2ccco2)cc1C,80.3% (active)
3,Cc1c(N=C2SCC(=O)N2c2c(C)n(C)n(-c3ccccc3)c2=O)c(=O)n(-c2ccccc2)n1C,15.2%
4,COc1ccc(-n2c(N)c(C(=O)NCc3ccco3)c3nc4ccccc4nc32)c(OC)c1,5.2%
5,CCOc1cc(C(=O)N2CCOCC2)ccc1OCc1ccccc1,-7.3%
6,Oc1ccc2ccccc2c1/C=N/n1cnnc1,18.6%
7,CCOC(=O)c1c(NC(=O)CSc2n[nH]c(N)n2)sc(CC)c1C,0%
8,O=C(O)CCN(CCC(=O)O)S(=O)(=O)c1ccccc1,-5.5%
9,Cc1cc(C)c2ccc(C)[n+]([O-])c2c1O,-6.5%
10,CCN1CCCC1CN(Cc1cc2cc(C)cc(C)c2[nH]c1=O)C(=O)Nc1ccccc1OC (centres undefined),20.9%
11,O=C(COc1ccccc1)Nc1cccc(-c2nnc(-c3ccccc3)o2)c1,8.5%
12,Cc1sc(NC(=O)CSc2nnc(COc3ccccc3)n2C)c(C#N)c1C,4.2%
13,COc1cc2c(=O)n(Cc3ccco3)c(=O)n(CC(=O)c3ccc(Br)cc3)c2cc1OC,80.3% (active)
14,CC1(C)CNC(=O)c2sc(NC(=O)CN3CCOCC3)nc2C1,0.1%
15,NC(=O)c1ccc(N2CCCCC2)c(N2C(=O)C3C4C=CC(C4)C3C2=O)c1 (centres undefined),2.5%
16,Cc1cc(C)n(CNc2nc(C(F)(F)F)cs2)n1,-4.6%
17,COc1ccc(C2C3=C(CCCC3=O)Nc3nc(C(F)(F)F)nn32)cc1OC (centres undefined),-12.5%
18,N#CC(C(=O)NC1CCCCC1)c1nc2ccccc2nc1N1CCOCC1 (centres undefined),13.7%
19,CC1CCc2nc(NC(=O)CN3CCN(Cc4ccc5c(c4)OCO5)CC3)sc2C1 (centres undefined),56.9% (active)
20,COC(=O)c1ccccc1NC(=O)NCC1CCCO1 (centres undefined),8.4%
21,O=C(Nc1nccs1)Oc1ccccc1,0.7%
22,CC1(C)c2ssc(=S)c2-c2ccccc2N1C(=O)c1ccco1,-6.9%
23,O=C(COC(=O)CCC1CCCC1)Nc1ccc(Cl)cn1,-7.1%
24,CCOC(=O)C1=C(C)OC(N)=C(C#N)C1c1ccc(OC)c(C)c1OC (centres undefined),2.9%
25,Cc1nc(NCC2CCCO2)c2oc3ccccc3c2n1 (centres undefined),6.5%
26,CC(O)C(O)C(O)C(O)C1NCCS1 (centres undefined),5.8%
27,O=C(C(NS(=O)(=O)c1cccs1)c1ccccc1)N1CCN(c2ccccc2)CC1 (centres undefined),-9.8%
28,O=C(c1ccco1)N1C2C=CC(C2)C1(C(F)(F)F)C(F)(F)F (centres undefined),0.4%
29,COc1ccc(/C(O)=C2\C(=O)C(=O)N(c3cc(C)on3)C2c2ccccc2OC)cc1 (centres undefined),9.4%
